# Measurements as given in publication PMC11062922 (Nature Chemical Biology, 2023).
# Like-named read-outs stand apart in the source and are kept apart here.
# Columns and labels:
# Parameters in all cases: species or system human, MV4-11 + K-562 + COLO205 + SK-N-BE2 + OVCAR-8
# GSK3A = details: read-out: apparent Kd, n = 1
# GSK3B = details: read-out: apparent Kd, n = 1
# MAPK14 = details: read-out: apparent Kd, n = 1
# SIK2 = details: read-out: apparent Kd, n = 1
# CDKL5 = details: read-out: apparent Kd; compound concentrations:100 nM and 1000 nM (sheet 'Samples'); n = 1
# DYRK1A = details: read-out: apparent Kd; compound concentrations:100 nM and 1000 nM (sheet 'Samples'); n = 1
# ACAD11 = details: read-out: apparent Kd, n = 1
# ACVR1 = details: read-out: apparent Kd, n = 1
# SRC = details: read-out: apparent Kd; compound concentrations: 100 nM and 1000 nM (sheet 'Samples'), CATDS: 9.2821429290207799E-2; n = 1
# LYN = details: read-out: apparent Kd; compound concentrations: 100 nM and 1000 nM (sheet 'Samples'), CATDS: 3.75888213105793E-2; n = 1
# EGFR = details: read-out: apparent Kd, n = 1
# FRK = details: read-out: apparent Kd; compound concentrations: 100 nM and 1000 nM (sheet 'Samples'), CATDS: 5.2265489654336902E-2; n = 1
# ACOX1 = details: read-out: apparent Kd, compound concentrations: 100 nM and 1000 nM (sheet 'Samples'), n = 1
# FLT3 = details: read-out: apparent Kd; compound concentrations: 100 nM and 1000 nM (sheet 'Samples'), CATDS: 0.86450810261160804; n = 1
# DDR1 = details: read-out: apparent Kd, n = 1
# DDR2 = details: read-out: apparent Kd, n = 1
# TGFBR1 = details: read-out: apparent Kd, n = 1
# PRKD2 = details: read-out: apparent Kd; compound concentrations: 100 nM and 1000 nM (sheet 'Samples'), CATDS: 2.85113335407263E-2; n = 1
# [1] = compound concentrations:100 nM and 1000 nM (sheet 'Samples')
compound,measurement,setting,value
Cl.Cn1c(=O)c(Cc2ccc(F)cc2F)cc2cnc(NC3CCOCC3)nc21 [RO3308757-001],potency estimated from few doses,GSK3A; [1],484 nM
same,potency estimated from few doses,GSK3B; [1],745 nM
same,potency estimated from few doses,MAPK14; [1],442 nM
same,potency estimated from few doses,SIK2; [1],812 nM
CC(=O)c1c(-c2ccncc2)[nH]c(-c2ccncc2)c1C [GW493036X],potency estimated from few doses,CDKL5,1670 nM
same,potency estimated from few doses,DYRK1A,53.7 nM
same,potency estimated from few doses,GSK3A; [1],400 nM
same,potency estimated from few doses,GSK3B; [1],535 nM
CN1CCN(c2ccc(Nc3nc(N)c(C(=O)c4ccc5c(c4)OCCO5)s3)cc2)CC1 [RO0505124-000],potency estimated from few doses,"ACAD11; compound concentrations: 100 nM and 1000 nM (sheet 'Samples'), CATDS: 0.36798074276012699",137 nM
Cc1cc(O)cc(C)c1/C=C/c1cncc(-c2nn[nH]n2)c1.Cl [GW441806A],potency estimated from few doses,"ACVR1; compound concentrations: 100 nM and 1000 nM (sheet 'Samples'), CATDS: 0.132778001486796",85.5 nM
same,potency estimated from few doses,"SIK2; compound concentrations: 100 nM and 1000 nM (sheet 'Samples'), CATDS: 4.4020639379416998E-2",1540 nM
CN1CCN(Cc2cccc(-c3ccc4c(Nc5ccc(Oc6ccccc6)cc5)ccnc4c3)c2)CC1 [GW578342X],potency estimated from few doses,SRC,825 nM
O=S(=O)(c1ccc(-c2ccnc3[nH]ccc23)cc1)N1CCCC1 [GSK846226A],potency estimated from few doses,ACAD11; [1],693 nM
COc1cccc(-c2c[nH]c3c(N/N=C/c4ccncc4)ncnc23)c1 [GW814408X],potency estimated from few doses,ACVR1; [1],1370 nM
same,potency estimated from few doses,CDKL5,1300 nM
same,potency estimated from few doses,GSK3A; [1],133 nM
same,potency estimated from few doses,GSK3B; [1],112 nM
same,potency estimated from few doses,SIK2; [1],1180 nM
COc1ccc(-c2ccncc2)cc1C(N)=O [GSK605714A],potency estimated from few doses,"ACAD11; compound concentrations: 100 nM and 1000 nM (sheet 'Samples'), CATDS: 0.66413142428119099",619 nM
COc1cc2ncn(-c3cc(O[C@H](C)c4ccccc4Cl)c(C(N)=O)s3)c2cc1OC [GSK237701A],potency estimated from few doses,ACAD11; [1],756 nM
Clc1ccc(-c2nn3ncccc3c2-c2ccnc(Nc3ccccc3)n2)cc1 [GW829055X],potency estimated from few doses,LYN,1350 nM
Fc1cccc(COc2ccc(Nc3ncncc3C#Cc3ccccc3)cc2Cl)c1 [GW651576X],potency estimated from few doses,"EGFR; compound concentrations: 100 nM and 1000 nM (sheet 'Samples'), CATDS: 8.85764063435832E-2",663 nM
COc1cc(N2CCN(C(C)C)CC2)ccc1Nc1nc(Nc2cccc(F)c2C(=O)O)c2cc[nH]c2n1 [GSK1819799A],potency estimated from few doses,FRK,1130 nM
Cl.Fc1cccc(COc2ccc(Nc3ncnc4cc(-c5ccc[nH]5)sc34)cc2Cl)c1 [GW693881A],potency estimated from few doses,ACOX1; CATDS: 0.17026663208719101,1170 nM
same,potency estimated from few doses,"EGFR; compound concentrations: 100 nM and 1000 nM (sheet 'Samples'), CATDS: 0.260445959414705",495 nM
CCCN1CCC(Oc2cc(Nc3nc(Nc4cccc(F)c4C(N)=O)c4cc[nH]c4n3)c(OC)cc2Cl)CC1 [GSK1713088A],potency estimated from few doses,ACOX1; CATDS: 0.172971631917821,2220 nM
Cc1ccc(CC(=O)N2CCc3cc(-c4cn(C)c5ncnc(N)c45)ccc32)cc1 [GSK2634758A],potency estimated from few doses,ACOX1; CATDS: 0.17317335895949701,1310 nM
Cn1cc(C2=C(c3cccc([N+](=O)[O-])c3)C(=O)NC2=O)c2ccccc21 [RO0317474-000],potency estimated from few doses,ACOX1; CATDS: 0.177541909552099,937 nM
CC(=O)Nc1ccc2c(C3=C(c4cn(C)c5ccccc45)C(=O)NC3=O)cn(C)c2c1 [RO0317596-000],potency estimated from few doses,ACOX1; CATDS: 0.20475693554228799,453 nM
same,potency estimated from few doses,"GSK3A; compound concentrations: 100 nM and 1000 nM (sheet 'Samples'), CATDS: 0.16934615909466",626 nM
same,potency estimated from few doses,"GSK3B; compound concentrations: 100 nM and 1000 nM (sheet 'Samples'), CATDS: 0.12883781394947599",1100 nM
Cc1ccc(NC(=O)c2ccc(Cl)cc2)cc1-c1ccc(C(=O)Nc2ccncc2)cc1 [GSK1398467A],potency estimated from few doses,ACOX1; CATDS: 0.25978974702241497,761 nM
COc1ccc(S(=O)(=O)NC2CCN(c3cc(C)nc(Nc4cccc(C#N)c4)n3)CC2)cc1.O=C(O)C(F)(F)F [GSK1653539A],potency estimated from few doses,ACOX1; CATDS: 0.290276615306997,1770 nM
Cc1ccc(C(=O)NC2CC2)cc1-c1ccc2[nH]ncc2c1 [GW820759X],potency estimated from few doses,ACOX1; CATDS: 0.303559006930335,1410 nM
Cn1cc(C2=C(c3cn(CCCN/C(N)=N/[N+](=O)[O-])c4ccccc34)C(=O)NC2=O)c2ccccc21 [RO0318161-000],potency estimated from few doses,ACOX1; CATDS: 0.32839321732103,1100 nM
same,potency estimated from few doses,"GSK3A; compound concentrations: 100 nM and 1000 nM (sheet 'Samples'), CATDS: 0.30578210093767899",1280 nM
O=C1Nc2ccc(F)cc2/C1=C/c1ccc[nH]1 [RO0272148-000],potency estimated from few doses,ACOX1; CATDS: 0.35170736518262402,1160 nM
same,potency estimated from few doses,FLT3,98.5 nM
Cn1cc(C2=C(c3cn(CCCCCO)c4ccccc34)C(=O)NC2=O)c2ccccc21 [RO0318053-000],potency estimated from few doses,ACOX1; CATDS: 0.35843240047959801,34.1 nM
same,potency estimated from few doses,"GSK3A; compound concentrations: 100 nM and 1000 nM (sheet 'Samples'), CATDS: 0.11270550310053699",467 nM
same,potency estimated from few doses,"GSK3B; compound concentrations: 100 nM and 1000 nM (sheet 'Samples'), CATDS: 0.11014328392113699",504 nM
COc1cccc(C2=C(c3cn(C)c4c(C)cccc34)C(=O)NC2=O)c1 [RO3301012-000],potency estimated from few doses,ACOX1; CATDS: 0.48882093351054501,97.9 nM
COc1ccc(C2=C(c3cn(C)c4ccccc34)C(=O)NC2=O)cc1OC [RO3206363-000],potency estimated from few doses,ACOX1; CATDS: 3.3243349000795501E-2,1570 nM
same,potency estimated from few doses,"GSK3A; compound concentrations: 100 nM and 1000 nM (sheet 'Samples'), CATDS: 4.8098017287816999E-2",503 nM
same,potency estimated from few doses,"GSK3B; compound concentrations: 100 nM and 1000 nM (sheet 'Samples'), CATDS: 4.2103313064090798E-2",722 nM
COc1ccc(-c2nn3ncccc3c2-c2ccnc(Nc3ccc4c(c3)OCCO4)n2)cc1 [GW827106X],potency estimated from few doses,ACOX1; CATDS: 4.5987124512604401E-2,1840 nM
same,potency estimated from few doses,"DDR1; compound concentrations: 100 nM and 1000 nM (sheet 'Samples'), CATDS: 9.2725066561010094E-2",461 nM
same,potency estimated from few doses,"DDR2; compound concentrations: 100 nM and 1000 nM (sheet 'Samples'), CATDS: 4.9498926543833199E-2",1520 nM
same,potency estimated from few doses,"MAPK14; compound concentrations: 100 nM and 1000 nM (sheet 'Samples'), CATDS: 7.81285273726149E-2",610 nM
same,potency estimated from few doses,"TGFBR1; compound concentrations: 100 nM and 1000 nM (sheet 'Samples'), CATDS: 4.6246179171744603E-2",1810 nM
Cc1[nH]nc2c1N=C(c1ccccc1Cl)c1cc([N+](=O)[O-])ccc1N2 [RO0274406-000],potency estimated from few doses,ACOX1; CATDS: 6.8791722684654694E-2,1400 nM
same,potency estimated from few doses,"GSK3A; compound concentrations: 100 nM and 1000 nM (sheet 'Samples'), CATDS: 0.10002413728449901",504 nM
same,potency estimated from few doses,"GSK3B; compound concentrations: 100 nM and 1000 nM (sheet 'Samples'), CATDS: 0.102894851356177",472 nM
Cn1cc(C2=C(c3ccccc3[N+](=O)[O-])C(=O)NC2=O)c2ccccc21 [RO0317753-000],potency estimated from few doses,ACOX1; CATDS: 8.6924247533373397E-2,891 nM
same,potency estimated from few doses,"GSK3A; compound concentrations: 100 nM and 1000 nM (sheet 'Samples'), CATDS: 0.31381008714401198",26.1 nM
same,potency estimated from few doses,"GSK3B; compound concentrations: 100 nM and 1000 nM (sheet 'Samples'), CATDS: 0.304149371612502",27.6 nM
Fc1ccc(-c2ncn(C3CCNCC3)c2-c2ccnc(Oc3ccc4c(c3)OCO4)n2)cc1 [SB-250715],potency estimated from few doses,MAPK14; [1],10.7 nM
Cc1ccc(-n2nc(C(C)(C)C)cc2NC(=O)Nc2ccc(OCCN3CCOCC3)cc2)cc1 [BIRB0876BS],potency estimated from few doses,DDR1; [1],607 nM
same,potency estimated from few doses,DDR2; [1],1140 nM
NC(=O)c1cccnc1COc1cc(-c2ccc(N3CCOCC3)nc2)cc2ncccc12 [BI01125081],potency estimated from few doses,DDR2; [1],2240 nM
Nc1c(C(=O)c2ccccc2)cnn1-c1ccc(F)cc1 [RO1151246-000],potency estimated from few doses,CDKL5,997 nM
same,potency estimated from few doses,"MAPK14; compound concentrations: 100 nM and 1000 nM (sheet 'Samples'), CATDS: 4.1752144248388801E-2",1630 nM
Cl.Oc1ccc2ncnc(Nc3ccc(OCc4ccccc4)cc3)c2c1 [GI262866A],potency estimated from few doses,EGFR; [1],106 nM
same,potency estimated from few doses,MAPK14; [1],770 nM
CCS(=O)(=O)c1ccc(OC)c(Nc2ncc(-c3cccc(F)c3)o2)c1 [GW621970X_KCGS],potency estimated from few doses,DYRK1A,1660 nM
N#Cc1ccc(-c2cc(-c3c[nH]nc3-c3ccccn3)ccn2)cc1 [GW693028X],potency estimated from few doses,TGFBR1; [1],263 nM
Nc1nccc(-c2c(-c3ccc(F)cc3)ncn2C2CCC(O)CC2)n1 (stereo not drawn) [SB-223133],potency estimated from few doses,"ACVR1; compound concentrations: 100 nM and 1000 nM (sheet 'Samples'), CATDS: 2.5761015840506201E-2",1350 nM
same,potency estimated from few doses,"DDR1; compound concentrations: 100 nM and 1000 nM (sheet 'Samples'), CATDS: 4.8095496683990102E-2",118 nM
same,potency estimated from few doses,"DDR2; compound concentrations: 100 nM and 1000 nM (sheet 'Samples'), CATDS: 4.5410766330070199E-2",140 nM
same,potency estimated from few doses,"MAPK14; compound concentrations: 100 nM and 1000 nM (sheet 'Samples'), CATDS: 9.6245202156368906E-2",21.4 nM
same,potency estimated from few doses,PRKD2,793 nM
same,potency estimated from few doses,"TGFBR1; compound concentrations: 100 nM and 1000 nM (sheet 'Samples'), CATDS: 3.9958881168014597E-2",210 nM
